Measurements taken from PubChem BioAssay (NCI).
This is part of a sample that, as a whole, favours compounds with a hit. Of some 83,000 tested, about 20% had one in any assay.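 Cell lines were cultured in 96-well plates, exposed to a single compound concentration, and assessed for percent growth 48 hours later.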 Unmarked numbers belong to inactive results. Calls of active or inactive are those of the source. The calls were made as follows: active = growth percent below 10; inactive = the rest.

Test system: LOX IMVI melanoma
Experiment: NCI-60 one-dose screen, 48 h (100 = growth as untreated, 0 = no growth, -100 = all killed)
Details: 10 µM unless noted

Row | Structure (SMILES) | growth
1 | COc1cc(-c2nn(-c3cccc(NC(=O)Nc4cc(C(F)(F)F)cc(C(F)(F)F)c4)c3)cc2-c2ccncc2)ccc1Cl | -91.3% (active)
2 | COc1ccc(C(=O)c2cc(OC)c3c(c2)OCO3)cc1O | 26.7%
3 | CCOC(=O)NNC(=S)Nc1ccccc1 | 100%
4 | N#Cc1c(-c2ccccc2)nc(SCC(=O)N2CCN(c3ccccc3)CC2)[nH]c1=O | 97%
5 | C=C1c2nc3ccccc3n2C=C(c2ccc(Cl)cc2)N1Cc1ccccc1 | 90.5%
6 | Cc1cc(C(C)(C)C)ccc1S | 103%
7 | CCOC(=O)C1=C(C)NC(C)=C(C(=O)OCC)C1(C)C | 104%
8 | COc1ccc(CNCCCN2C(=O)c3ccc4c5c(ccc(c35)C2=O)C(=O)N(CCCNCCCCNCCCN)C4=O)c(OC)c1OC | 6.59% (active)
9 | NNc1cccc(/C=C/c2ccccc2)cc1=O | 33.4%
10 | O=C(Nc1ccncc1)C(=O)c1cn(S(=O)(=O)c2ccc(Br)cc2)c2ccccc12 | 41.6%
11 | O=C(/C=C/c1cc(-c2ccc3c(c2)OCO3)n[nH]1)c1ccc2c(c1)OCO2 | 87.6%
12 | CCCOC(=O)n1cccc1 | 89.8%
13 | CCN(CC)c1ccc(CNc2ccnc3ccccc23)cc1 | 54.7%
14 | COc1cccc(-c2cc3c(O)cc(C#N)cc3[nH]2)c1 | 92.4%
15 | C=C(C)[C@@H]1CC[C@]2(C(=O)N3CCNCC3)CC[C@]3(C)[C@H](CC[C@@H]4[C@@]5(C)C/C(=C/c6ccncc6)C(=O)C(C)(C)[C@@H]5CC[C@]43C)[C@@H]12 | 97.2%
16 | Fc1ccccc1-c1nc(-c2nc3cc(Cl)c(Cl)cc3[nH]2)c2ccccn12 | 79.9%
17 | O=[N+]([O-])c1cc(Cl)c2[nH]c3c(Cl)cc([N+](=O)[O-])cc3c2c1 | 6.56% (active)
18 | COc1cc(-c2nn(C(=O)NS(=O)(=O)c3ccccc3)cc2-c2ccncc2)ccc1Cl | 71.5%
19 | COc1cc(NCCCCCN)c2ncccc2c1 | 103%

Row | Structure (SMILES) | growth
20 | NC(=N\N=C/c1ccc(O)cc1)/C(N)=N\N=C/c1ccc(O)cc1 | 28.7%
21 | Cn1c(=O)c2[nH]c(C3CC=CCC3)nc2n(C)c1=O (configuration not stated) | 105%
22 | O=C(/C=C/c1ccccc1)c1cccc(O)c1 | 81.7%
23 | C=C[C@@H]1C[C@H](O)Cc2cc(F)ccc2N1 | 94.2%
24 | O=C(O)Cc1cccc(=O)c(O)c1C(=O)O | 101%
25 | O=C(O)COc1ccc(-c2cssc2=S)cc1 | 96.6%
26 | CC(C)CC1NC(C)(C)CO1 (configuration not stated) | 97.2%
27 | COc1ccc(-c2cnnn2-c2nonc2-n2cccc2)cc1OC | 44.2%
28 | O=C(O)C1CCCCN1c1nc(Cl)nc(Cl)n1 (configuration not stated) | 95.8%
29 | CCCCN(CCCC)C(=N)c1ccnc2ccccc12 | 101%
30 | O=S(=O)(NCCNc1nccc(-c2c(-c3cccc(O)c3)nc3sccn23)n1)c1ccc(F)cc1 | 38.5%
31 | COc1cc(-c2nn(-c3cccc(NC(=O)c4cccc(C(F)(F)F)c4)c3)cc2-c2ccncc2)ccc1Cl | 11.4%
32 | Cc1ccc(Cc2c(C=O)nc(N)[nH]c2=O)c2ccccc12 | 96.2%
33 | Cn1cnc2c(N3CCN(C(=O)OCc4ccc5c(Cl)cc(Cl)c(O)c5n4)CC3)nc(Cl)nc21 | 44.5%
34 | COc1ccc(-c2c(N)n[nH]c2-c2cc(OC)c3c(c2)OCCO3)cc1 | 69.8%
35 | CCOC(=O)c1ccc2c(c1)c1c(C)c3cccnc3c(C)c1n2C | 22.9%
36 | Cc1nc2ncccc2nc1Nc1ccc(S(=O)(=O)Nc2ccccn2)cc1 | 85.1%
37 | COc1ccc(C2=C(c3cc(OC)c(OC)c(OC)c3)C(=O)CC2)cc1 | 19.6%
